Screening data from PubChem.
The list is not random: actives were taken first. Their share in the collection is about 14%.
Pf growth 48h – inhibits P. falciparum growth in the first generation, 48 h | P. falciparum luciferase growth in erythrocytes, 48 h | Potency, µM (doses to about 28.7 µM), without a hit: at the top dose activity change, negative = inhibition, actives largely listed as inhibitors | actives 5.9% (n = 310,000) | AID 504832; note: potency is the fitted concentration of half-maximal effect
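Parasite viability was followed by luminescence of a genomically integrated firefly luciferase. Cultures held 0.1% parasitemia at 2% hematocrit (final), incubated under 5% CO2 at 37 C.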
Sm TGR block – S. mansoni TGR enzyme inhibition; Q962Y6; purified TGR, DTNB reduction, TNB absorbance 405 nm; Potency, µM (series often up to 114 µM), without a hit: at the top dose activity change, negative = inhibition, most hits filed as inhibitors; actives 3% (n = 360,000); AID 485364; note: potency is the fitted concentration of half-maximal effect; nearly all actives have a fitted effect of over 60% in size
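TGR 20 nM + NADPH 100 uM (dispensed conc.), cpd preinc 15 min RT; start with NADPH (500 uM addition) then DTNB (15 mM addition). Kinetic TNB absorbance, 405 nm filter. Four-parameter Hill fit across titration.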
Pf growth 96h – inhibits malaria parasite growth, 96 h; Potency, µM (titrated, usually from 28.7 µM), for inactives: at the top dose activity change, negative = inhibition, most hits filed as inhibitors; P. falciparum luciferase reporter growth, 96 h; AID 504834; actives 6.9% (n = 320,000); note: potency is the fitted concentration of half-maximal effect
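Delayed-death screen, second-generation endpoint: infected erythrocytes, 2% hematocrit, 0.05% parasitemia final; 96 hours at 37 C, 5% CO2; luciferase detection reagent; luminescence decrease equals reduced growth.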
HCMV inh – inhibitors of human cytomegalovirus; HFF cells, HCMV-luciferase reporter, 72 h; active compounds read low; activity change, negative = inhibition, % at 57.5 µM; actives 4.5% (n = 410,000); AID 1259415; in the data active = activity change below about -60%; inconclusive = no clear call, values can overlap the other calls; inactive = above about -39%
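Compounds were evaluated in HFFs infected with an HCMV luciferase reporter virus (MOI 1 PFU/cell). Luciferase in lysates collected 72 h post infection served as the replication measure.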
FBPA Giardia inh – Giardia lamblia aldolase inhibition. actives 0.71% (n = 290,000). purified Giardia FBPA. A8B2U2. AID 2451. Potency, µM (series often up to 59.6 µM), for inactives: top-dose activity, negative = inhibition, hits mostly inhibitors; note: potency is the fitted concentration of half-maximal effect; nearly all actives have a fitted effect of over 55% in size
Target sequence (A8B2U2 whole entry, looked up): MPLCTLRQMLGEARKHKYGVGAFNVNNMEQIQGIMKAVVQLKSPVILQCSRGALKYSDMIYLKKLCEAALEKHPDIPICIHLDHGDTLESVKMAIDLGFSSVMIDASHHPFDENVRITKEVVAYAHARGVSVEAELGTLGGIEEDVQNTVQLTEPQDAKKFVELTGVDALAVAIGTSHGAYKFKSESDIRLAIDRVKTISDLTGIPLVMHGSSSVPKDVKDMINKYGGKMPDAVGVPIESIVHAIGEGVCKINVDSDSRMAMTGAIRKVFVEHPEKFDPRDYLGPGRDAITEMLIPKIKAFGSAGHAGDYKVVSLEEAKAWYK
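Giardia FBPA (40 nM reagent) was preincubated 10 min at RT with compound (up to 57.5 uM final), then substrate plus GAPDH/TPI/NAD/arsenate coupling system with diaphorase/resazurin was added; resorufin fluorescence (525/598 nm) was read after 20 min.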
Starred values were filed as active, the others as inactive; ? = inconclusive; · = not tested or not shown; [ ] = another dose, or the depositor's remark. Unless noted, calls come from the whole dose curve; as a rule, active = well fitted curve in the direction sought with a large enough effect; inconclusive = small, poorly fitted or top-dose-only effect, or another doubt; inactive = no such curve, though single readings can be large; an effect the other way counts as inactive or inconclusive. % is set by controls: 0 for no effect and ±100 for the full control effect.

SMILES	Pf growth 48h	Sm TGR block	Pf growth 96h	HCMV inh	FBPA Giardia inh
CCc1ccc(-c2cc3c(=O)n(CC(=O)NCCCN4CCC(Cc5ccccc5)CC4)nc(C)n3n2)cc1	?	-1%	?	-4	·
COC(=O)c1cc2sccc2n1Cc1nc(-c2ccc(OC)cc2)oc1C	?	-13%	-4%	-61*	-4%
CC(NC(=O)Cc1ccc(S(=O)(=O)N2CCCCC2)cc1)c1ccccc1 (centres undefined)	12µM*	-10%	8.3µM*	20	·
CC(C)c1ccc(/C=N/n2c(-c3ccccc3)n[nH]c2=S)cc1	-1%	4%	?	-66*	11%
Cc1ccc(NC(=O)CSC(C)C(=O)OCC(=O)N2CCN(C(=O)c3ccco3)CC2)cc1 (centres undefined)	8%	50µM*	0%	-22	·
Cc1cccc(Nc2nnc(SCC3CCCCO3)s2)c1C (centres undefined)	?	-12%	12µM*	-5	1%
CO/N=C(/C(=O)N[C@@H]1C(=O)N2C(C(=O)O)=C(COC(N)=O)CS[C@H]12)c1ccco1	15µM*	·	17µM*	·	·
C[C@H]1COC(=O)[C@H](CC(=O)OC(C)(C)C)C/C=C\C[C@@H](CC(=O)N[C@@H](CO)Cc2ccccc2)C(=O)N1	·	·	·	-15	·
CC(=O)Nc1cccc(NC(=O)Nc2cccc(Cl)c2C)c1	-3%	·	?	-71*	2%
c1ccc2c(-c3[nH]ncc3CNCCCn3ncc4ccccc43)cccc2c1	15µM*	-15%	12%	?	-9%
O=C(Cn1ccc2ccccc2c1=O)NCC(=O)N1CCN(c2ccccc2F)CC1	17%	-4%	16%	-5	16%
Cc1cc(NC(=O)COc2coc(CN3CCN(c4ccccc4)CC3)cc2=O)no1	?	-1%	?	-2	·
COC(=O)C(C(=O)OC)[C@@H]1C=C[C@H](C[N+](=O)[O-])N(C(C)=O)C1	·	·	·	7	·
Cc1cccc(NC(=O)COC(=O)c2ccc(S(=O)(=O)N3CCCCCC3)cc2)c1	?	-4%	11%	-99*	·
CCCc1nc(SCc2cc(=O)c3ccc(C)c(C)c3[nH]2)n[nH]1	·	-2%	·	-21	·
COc1ccc(NC(=O)c2cc(S(=O)(=O)Nc3ccc(OC)cc3)cs2)cc1	?	1%	-5%	?	-1%
COc1ccc(C2C3=C(Nc4ncnn42)c2ccccc2CCC3)cc1 (centres undefined)	?	-10%	-8%	68	1%
CCC(C)Sc1ccc(-c2nc3ccc(C)cn3c2NC2CCCCC2)cc1 (centres undefined)	12µM*	-1%	?	·	·
COc1ccc(-c2oc3ccc(-c4cc(OC)c(OC)c(OC)c4)cc3c2-c2ccc(OC)nc2)cc1	?	1%	3.3µM*	25	4%
Cc1cccc(N2C(=O)/C(=C/c3ccc(CN(CCC#N)S(C)(=O)=O)o3)C(=O)NC2=S)c1	-11%	8.9µM*	·	8	?
Cc1cc(=O)oc2cc(OCCc3ccccc3)ccc12	106%	-9%	153%	20	12%
CCOC(=O)NC1c2ccccc2Oc2ccccc21	-10%	16%	?	-26	1%
COc1ccc(CCNC(=O)CSc2nnc(CNC(=O)c3cc(OC)c(OC)c(OC)c3)o2)cc1OC	12%	0%	0%	-2	·
CC(NC(=O)COc1ccccc1-c1ccccc1)c1ccccc1 (centres undefined)	?	6%	?	-69*	-3%
C/C=C/c1ccc(O)c(OC)c1	9%	-3%	?	42	·
SMILES	Pf growth 48h	Sm TGR block	Pf growth 96h	HCMV inh	FBPA Giardia inh
O=C(/C=C/c1ccccc1)Nn1c(-c2cccs2)nc2ccccc2c1=O	5%	-4%	-5%	-61*	7%
CCCCCOc1ccc(NC2=CC(=O)CCC2)cc1	13µM*	-3%	?	?	7%
CCCCC1CCC(C(=O)N(CCC(C)C)c2c(N)n(CCCC)c(=O)[nH]c2=O)CC1 (centres undefined)	·	·	·	-26	·
CCO[C@@H]1OC(C(=O)N2CCCCCCC2)=C[C@H](c2cn(C(C)=O)c3ccccc23)[C@H]1CCCO	?	-2%	10µM*	·	3%
CCOc1ccc(-c2ccc(NS(=O)(=O)c3ccc(C)cc3)cc2)nn1	·	3%	·	-10	·
Cc1ccc(NC(=O)CSc2nncn2C)c(C)c1	·	2%	·	-105*	·
CC(=O)NC12CC3CC(C1)CC(C(=O)N(C)CC(=O)Nc1ccccc1Cl)(C3)C2	-4%	-2%	6%	-35	·
CCC(C(=O)N1CCOCC1)n1nc(C)n2c(cc3cc(C)ccc32)c1=O (centres undefined)	9%	-12%	60%	-12	-3%
CC(C)Cc1nc(Cl)c(C#N)c2c1CCCC2	-10%	-7%	?	-75*	5%
CCOC(=O)C1=CCN(S(=O)(=O)c2ccccc2)C1c1ccccc1 (centres undefined)	·	·	·	-12	·
CCC(Sc1nc2n[nH]c(C)c2c(=N)n1-c1ccc(Br)cc1)C(=O)N(CC)CC (centres undefined)	·	15%	·	0	·
O=C(O)CCCn1c(O)c(C=C2N=c3ccccc3=N2)sc1=S	?	-13%	?	?	-1%
O=c1[nH]c2cc3c(cc2cc1C(c1nnnn1C1CCCC1)N1CCSCC1)OCCO3 (centres undefined)	9%	-14%	51%	-79*	-8%
CCCN(CCC)CCNC(=O)Cn1cnc2sc(C)c(S(=O)(=O)N3CCN(c4ccccc4OC)CC3)c2c1=O	·	1%	·	-3	·
CCCC[C@]12Cc3ccccc3C(O1)c1c(c3ccccc3oc1=O)O2	-2%[5.75 µM]	1%[22.9 µM]	?	·	12%[12.9 µM]
CCCCCC(=O)Nc1cccc(C2=NOC3(C2)C[C@H](C(N)=O)N(C(=O)[C@H]2CCC(=O)N2)C3)c1 (some centres undefined)	40%	0%	57%	-6	0%
COc1ccccc1NC(=O)c1ccccc1NC(=O)c1cccs1	2%	-4%	?	-27	-7%
COc1ccc(C(=O)c2coc(-c3ccccc3C(=O)O)c2C(=O)O)cc1	4%	-2%	25%	50	15%
O=C(OCc1ccccn1)c1ccc(COc2ccc3ccccc3c2)o1	82%	?	220%	0	1%
CCOc1ccc(C(C)=O)cc1N1C(=O)C2C(C1=O)C1C=CC2C12CC2 (centres undefined)	0%	?	44%	40	0%
CC1=Nc2cc(C(=O)NCCCOC(C)C)ccc2Sc2ccc(C)cc21	7.4µM*	-15%	45%	-76*	2%
CN(C)CCCN(C(=O)c1ccc(S(=O)(=O)N2CCc3ccccc3C2)cc1)c1nc2c(F)cccc2s1	?	-18%	-10%	14	-23%
CCOC(=O)c1sc(N(Cc2ccccc2)C(=O)COC(=O)c2ccccc2O)nc1C	39%	-8%	32%	12	0%
